HTR5A inv ctr – counter-screen for OPRM1-OPRD1 inverse agonists: human HTR5A inverse agonism | AID 504634 | hit rate 0.083% among 340,000 | HTR5A cell line, luminescence | inhibition, % at 9.3 µM | P47898; in the data active = inhibition mostly above about 23%, no sharp cut-off; inactive = mostly below about 18%;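 note: 0% = cells with DMSO and 100% = no-cell wells with DMSO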
HTR5A ag – HTR5A agonism, opioid heterodimer counter-screen. P47898. HTR5A agonist assay, luminescence, cell-based. activation, % at 9.3 µM. hit rate 0.61% among 340,000; in the data active = activation mostly above about 9.5%, no sharp cut-off; inactive = mostly below about 7.6%;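 note: 0% = cells with vehicle only and 100% = reference agonist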
MOR-DOR ag-1 – OPRM1-OPRD1 heterodimerization agonism; P35372+P41143; AID 504326; cells, luminescence; hit rate 0.3% among 340,000; activation, % at 9.3 µM;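 note: 0% = vehicle-treated cells and 100% = reference agonist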
Target sequence (P35372 whole entry, looked up): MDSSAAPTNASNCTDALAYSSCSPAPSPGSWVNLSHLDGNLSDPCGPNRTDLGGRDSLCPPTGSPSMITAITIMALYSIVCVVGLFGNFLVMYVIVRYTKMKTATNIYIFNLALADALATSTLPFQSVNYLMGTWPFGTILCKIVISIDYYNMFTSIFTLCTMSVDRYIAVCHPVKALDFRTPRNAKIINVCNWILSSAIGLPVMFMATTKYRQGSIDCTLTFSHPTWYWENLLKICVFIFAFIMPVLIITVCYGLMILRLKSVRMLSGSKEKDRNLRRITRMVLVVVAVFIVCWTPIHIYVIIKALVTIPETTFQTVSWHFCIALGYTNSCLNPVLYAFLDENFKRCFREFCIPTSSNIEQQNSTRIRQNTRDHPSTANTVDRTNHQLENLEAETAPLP
Target sequence (P41143 whole entry, looked up): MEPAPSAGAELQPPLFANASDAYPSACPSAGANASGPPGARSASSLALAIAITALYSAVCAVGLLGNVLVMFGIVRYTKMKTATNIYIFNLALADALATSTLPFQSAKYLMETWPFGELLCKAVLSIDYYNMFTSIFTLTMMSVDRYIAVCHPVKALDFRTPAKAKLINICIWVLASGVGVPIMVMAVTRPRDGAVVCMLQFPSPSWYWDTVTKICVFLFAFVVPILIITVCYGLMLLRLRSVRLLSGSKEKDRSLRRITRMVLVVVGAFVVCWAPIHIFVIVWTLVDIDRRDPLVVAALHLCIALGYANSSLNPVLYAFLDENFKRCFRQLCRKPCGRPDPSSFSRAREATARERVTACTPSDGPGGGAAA
MOR-DOR inv ag-1 – inverse agonists of human mu-delta opioid receptor heterodimerization; hit rate 0.21% among 340,000; AID 504357; cell-based MOR-DOR heterodimer luminescence, inverse agonism; inhibition, % at 9.3 µM; P35372+P41143; in the data active = inhibition above about 22%, passing the limit was not always enough;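 note: 0% = cells with DMSO and 100% = wells without cells with DMSO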
MOR-DOR inv ag-2 – opioid heterodimer inverse agonism, HTR5A counter-screen; AID 504912; shares compounds with HTR5A inv ctr; U2OS counter-screen cells, complementation luminescence; inhibition, % at 9.3 µM; 190 tested, under 10 active; call rule not given here;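 note: 0% = cells with DMSO and 100% = wells without cells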
HTR5A inv confrm – HTR5A (human) inverse agonism, confirmation; shares compounds with HTR5A inv ctr; HTR5A-expressing cells, luminescence; inhibition, % at 9.3 µM; 190 tested, under 10 active; AID 504916; call rule not given here;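 note: 0% = cells with DMSO and 100% = no cells with DMSO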
MOR-DOR ag-2 – promotes OPRM1-OPRD1 heterodimerization in HTR5A counter-screen | shares compounds with HTR5A ag | U2OS counter-screen cells, complementation luminescence, 3 h | activation, % at 9.3 µM | hit rate 13% among 800 | AID 504913
HTR5A ag confirm – HTR5A (human) agonism, confirmation | activation, % at 9.3 µM | hit rate 17% among 800 | HTR5A agonist cell assay, luminescence | shares compounds with HTR5A ag; in the data active = activation above about 17%;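 note: 0% = cells with vehicle only and 100% = full reference agonist response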
The depositor's hits bear a star; i = inactive; . = not tested or not shown; ! = not active in a repeat. Compounds with a hit are over-represented: about 1.1% of the library has one in this group of screens. Cut-off read from the data, not from the text of the source, unless noted: active = activation above about 18%; inactive = the rest.

SMILES	HTR5A inv ctr	HTR5A ag	MOR-DOR ag-1	MOR-DOR inv ag-1	MOR-DOR ag-2	HTR5A ag confirm	others
Cc1nc(NC(=O)/C=C/c2ccccc2)sc1C(=O)Nc1ccc(Cl)cc1	-48.9	17.1*	11.6	-58.5	4.1	4.2
CN(CC(=O)Nc1cccc(F)c1)C(=O)C1(c2ccccc2)CC1	-6.6	14.3*	-2.9	11.4	2.9	-0.8
COc1ccc(Cl)cc1C(=O)NNC(=O)CNC(=O)c1ccco1	-15.4	6.3	-2.1	8.7	.	.
FC(F)(F)c1cnc(N2CCCN(C(=S)Nc3ccccc3)CC2)c(Cl)c1	-44.2	17.1*	7.0	-34.4	-2.2	-0.2
CCCn1c(SCc2ccon2)nc2ccccc2c1=O	4.9	-1.9	-3.1	17.6	.	.
N/C(=N\NS(=O)(=O)c1ccccc1Cl)c1ccccn1	-10.8	2.4	-0.9	4.3	.	.
O=C(O)Cn1c(=O)c(F)cn(C2CCCO2)c1=O (centres undefined)	-16.1	3.1	-0.2	1.5	.	.
c1ccc2c(-c3csc(-c4ccncc4)n3)c[nH]c2c1	-58.9	20.5*	-0.5	2.6	2.4	-1.7
CN1C(=O)/C(=C/c2cc3c(cc2Br)OCO3)NC1=S	23.5*	-9.1	1.6	-8.0	.	.	MOR-DOR inv ag-2=i;HTR5A inv confrm=-4.5
O=C(CNc1cccc(C(F)(F)F)c1)Nc1cccc(S(=O)(=O)N2CCCC2)c1	-46.7	19.2*	3.1	-12.5	5.4	14.4
Cc1nc2ccccc2c(=O)n1CCN1CCOCC1	8.2	1.4	-3.0	13.9	.	.
CCOC(=O)CNC(=O)C1COc2ccccc2O1 (centres undefined)	17.4	-6.7	-3.1	15.5	.	.
O=C(Cn1c(=O)cnc2ccccc21)NNC(=O)c1ccccc1Cl	0.5	-0.2	-2.7	10.7	.	.
CCOc1ccccc1N(CC(=O)NCCSc1ccccn1)S(=O)(=O)c1ccc(C)cc1	-87.7	29.8*	1.1	-6.6	9.6	6.2
CCN(CC)CCn1c(O)c(N=O)c2ccccc21	-8.2	0.9	-0.2	1.3	.	.
CCn1nc(C)c(/C=N/NC(=O)c2nc3nc(C)cc(C)n3n2)c1C	-13.5	15.8*	0.2	-1.2	2.2	6.1
Cc1ccc(C)c(NC(=O)COc2coc(CN3CCc4ccccc43)cc2=O)c1	-39.4	16.1*	1.4	-7.4	4.4	2.1
COc1ccc(Nc2nc(Cl)nc(NCCO)n2)cc1	-15.2	-0.7	-3.1	14.1	.	.
Cc1ccc(-n2ncc3c(NCc4ccc5c(c4)OCO5)ncnc32)c(C)c1	-10.5	14.5*	1.3	-6.5	0.8	2.9
O=C(Cc1ccc(S(=O)(=O)N2CCOCC2)s1)N1CCN(S(=O)(=O)c2cccc(Cl)c2)CC1	-21.2	0.8	0.9	-4.7	.	.
CCOC(=O)/C(C#N)=C/Nc1ccccc1OC	0.4	16.7*	0.8	-4.7	4.2	-2.0
Cc1cccc(NC2=C/C(=N/S(=O)(=O)c3cccs3)c3ccccc3C2=O)c1	-5.6	1.5	10.9	-56.5	.	.
C=CCN1CCc2c(cc(O)c(O)c2Br)[C@@H](c2ccccc2)C1	-108.9	57.4*	8.9	-49.2	7.5	59.5*
COC(=O)CCCC1=CC2=CC(=O)C(C)(OC(=O)c3cccs3)C(=O)C2=CN1CCN1CCOCC1 (centres undefined)	-14.0	6.8	-0.9	4.2	.	.
COc1ccc2[nH]c3c(c2c1)CCNC3C1CC=C(C)CC1 (centres undefined)	-51.4	33.6*	1.3	-6.6	5.0	51.3*
SMILES	HTR5A inv ctr	HTR5A ag	MOR-DOR ag-1	MOR-DOR inv ag-1	MOR-DOR ag-2	HTR5A ag confirm	others
O=C(O)/C=C/C(=O)Nc1ccc(C2(c3ccc(NC(=O)/C=C/C(=O)O)cc3)c3ccccc3-c3ccccc32)cc1	-100.1	26.4*	1.9	-9.5	3.5	-0.7
COc1ccc([C@@H]2[C@@H]3C(=O)N(C(C)(C)C)C(=O)[C@@H]3[C@]3(C)C(=O)N(c4cccc(Cl)c4)C(=O)N23)cc1	-6.8	11.0	-2.2	12.8	.	.
CCc1ccc(C2NC(=S)NC3=C2C(=O)N(c2ccccc2OC)C(c2ccc(CC)cc2)N3)cc1 (centres undefined)	-16.6	21.6*	4.5	-28.0	7.8	0.5
C/C(=N\NC(=O)CNC(=O)C1COc2ccccc2O1)c1ccco1 (centres undefined)	-10.3	2.6	0.4	-2.0	.	.
CCN(CC)S(=O)(=O)c1cccc(C(=O)N/N=C(\C)c2cccs2)c1	-1.6	0.6	-1.1	5.6	.	.
CCCN1C[C@H](CSC)C[C@@H]2c3cccc4[nH]cc(c34)C[C@H]21	-322.9	90.4*	2.2	-12.0	38.1*	-0.4
CCc1ccc(NC(=O)Cn2nc(C(F)(F)F)c3c2CCC3)cc1	-30.8	19.7*	10.7	-66.7	7.7	7.3
O=C(Nc1ccc(-n2cc(Cl)cn2)cc1)c1ccncc1	-14.3	14.4*	-1.3	7.1	18.1*	5.7
Cc1nn(Cc2ccccc2)c2ncccc12	18.9	3.0	0.8	-4.5	.	.
CCOC(=O)N1CCN(c2ncnc3c2[nH]c2ccc(OC)cc23)CC1	-44.6	14.0	-0.2	1.0	.	.
CCN(CC)CCCNC(=S)N1CCN(c2nc(-c3ccc(F)cc3)cs2)CC1	-12.6	3.4	2.6	-12.8	.	.
O=C(COC(=O)[C@@H]1CCCN1S(=O)(=O)c1ccccc1F)NCc1ccc2c(c1)OCO2	-43.5	17.1*	-3.0	11.8	1.1	5.2
COc1ccc(NC(=S)N/N=C2\CC(C)(C)Oc3ccc(OC)cc32)cc1	-66.8	19.2*	1.3	-6.7	7.6	8.6
CCCc1c(C(=O)Nc2ccc(C(F)(F)F)cc2)cnn1-c1ccccc1	-3.0	0.5	5.3	-25.9	.	.
Cc1cc(C)c(C#N)c(SCC(=O)Nc2cccc(S(=O)(=O)N3CCCC3)c2)n1	-45.3	15.0*	11.9	-76.6	-3.7	-1.1
COC(=O)c1sc(NC(=O)c2c(C)noc2C)nc1C	-12.6	4.1	-3.4	18.4	.	.
CCOC(=O)c1ccc(NC(=O)CSc2nc(N3CCOCC3)nc(N3CCOCC3)n2)cc1	-0.1	0.7	-2.1	11.7	.	.
CC(=O)Nc1ccc(S(=O)(=O)NCCc2c[nH]c3ccc(C)cc23)cc1	-99.7	26.8*	-0.1	0.7	60.2*	1.7
Oc1ccc(C2CNCCc3c2cc(O)c(O)c3Cl)cc1 (centres undefined)	9.1	32.3*!	0.3	-1.6	1.7	56.0*
CCOc1ccc(C(=O)Nc2ccc(NC(=O)c3ccco3)c(Cl)c2)cc1Br	-82.8	18.7*	15.8	-84.3	39.6*	4.2
O=C(CSC1=N/C(=C/c2ccc(Cl)c(Cl)c2)C(=O)N1c1ccccc1F)NC1CC1	37.2*	-0.8	-1.2	8.4	.	.	MOR-DOR inv ag-2=-23.9;HTR5A inv confrm=14.0
CC(NC(=O)CSC(=S)N1CCCC1)c1ccc(S(N)(=O)=O)cc1 (centres undefined)	-14.2	4.7	-1.6	10.6	.	.
NC(=O)C1CCN(Cc2nc(-c3ccccc3)no2)CC1	-46.7	17.0*	-1.8	8.0	0.4	-1.3
CCn1c(N2CCN(C(=O)C34CC5CC(CC(C5)C3)C4)CC2)nc2ccccc21	-109.1	31.2*	0.7	-3.6	159.4*	-4.1

Screening results: PubChem, The Scripps Research Institute Molecular Screening Center
